From PubChem BioAssay AID1645855 (Buhrlage Lab, Dana-Farber Cancer Institute and Novartis …, 2021) come the findings set out here.

The whole screen tested about 47,000 compounds, of which about 3,100 (6.6%) were called active. Many of the other results were omitted from the sample, so actives are more common in it than they were. Unmarked numbers belong to inactive results. Cut-off read from the data, not from the text of the source: active = inhibition above about 30%; inactive = the rest.

For the test, the target named is Ubiquitin carboxyl-terminal hydrolase 17-like protein 5 (Homo sapiens) (UniProt A8MUK1). The test is described as follows: blocks human USP17 ubiquitin-rhodamine cleavage (AID 1645855). The following applies: purified USP17, Ub-rhodamine cleavage fluorescence, 3 h; at 50 µM; active compounds read high.
Ubiquitin carboxyl-terminal hydrolase 17-like protein 5 (Homo sapiens), sequence (A8MUK1 whole entry, looked up): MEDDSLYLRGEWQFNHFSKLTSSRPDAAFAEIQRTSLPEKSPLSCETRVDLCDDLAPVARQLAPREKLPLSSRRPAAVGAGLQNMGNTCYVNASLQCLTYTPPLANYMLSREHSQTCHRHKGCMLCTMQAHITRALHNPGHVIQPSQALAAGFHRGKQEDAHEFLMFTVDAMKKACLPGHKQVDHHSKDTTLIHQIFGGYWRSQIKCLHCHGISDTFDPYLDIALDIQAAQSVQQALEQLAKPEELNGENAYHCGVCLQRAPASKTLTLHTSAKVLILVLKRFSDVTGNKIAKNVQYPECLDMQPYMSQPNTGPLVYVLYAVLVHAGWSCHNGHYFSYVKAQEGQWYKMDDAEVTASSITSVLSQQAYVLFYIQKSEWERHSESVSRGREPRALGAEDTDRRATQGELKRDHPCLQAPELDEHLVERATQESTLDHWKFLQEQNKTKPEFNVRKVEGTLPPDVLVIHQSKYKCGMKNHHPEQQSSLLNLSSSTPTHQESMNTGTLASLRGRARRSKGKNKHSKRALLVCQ
Broadly, the inhibition is the change of the read-out against control, counted positive when it falls. With `Cc1c(CC(=O)NCC(=O)O)c(=O)oc2c(C)c(O)ccc12`, the inhibition was -3.52%.

As for `COc1ccc(Cn2cc(-c3nc(C4CC4)no3)ccc2=O)cc1F`, the inhibition is -5.47%. The figure for `Cc1ccc2[nH]c3c(=O)n(Cc4ccccn4)cnc3c2c1` is 48.9% (active); for `O=C(c1noc2c1CCCC2)N1CCCC(c2ccn[nH]2)C1` (stereo not given) it is 0.07%. Regarding `COc1ccc(CC(=O)Nc2ccc3c(c2)CCC3)cc1S(=O)(=O)N1CCOCC1`, the inhibition was -13.3%. Consider `COc1ccc(NC(=O)c2cc(=O)[nH]c3ccccc23)cc1S(=O)(=O)N1CCOCC1`, for which the inhibition was -3.19%.

Turning to `Clc1ccc2ncnc(NC3CCCCC3)c2c1`, the inhibition is 39.8% (active). Under `O=C1CCC(=O)N(O)CCCCCNC(=O)CCC(=O)N(O)CCCCCNC(=O)CCC(=O)N(O)CCCCCN1` stands 23.5%; under `CN(C)C(CNC(=O)c1ccccc1Br)Cc1ccccc1` (stereo not given), 14.4%.

`CCSc1nc(-c2ccccc2)nc2sc3c(c12)CC(C)(C)OC3`: the inhibition was -11.1%. Under `CN(Cc1cccnc1)Cc1ccc(N2CCC(NC(=O)c3ccc4c(c3)OCO4)CC2)nc1` stands -12%; under `O=C(Nc1nc2ccc(S(=O)(=O)N3CCOCC3)cc2s1)c1cc2ccccc2oc1=O`, 34.2% (active); under `COc1ccc(C(=O)Nc2ccc(N)cn2)cc1`, 12%. Under `COc1cc(O)sc1C=Nc1ccc(Oc2ccccc2)cc1` stands 9.93%. The figure for `CC(=O)CCCSc1ncnc2c1sc1nc(N3CCOCC3)c3c(c12)CC(C)(C)OC3` is 16.1%; for `COc1cccc(NC(=O)N2CC[C@H]3N(C)CC[C@@]3(C(=O)N3CCCC3)CC2)c1` it is -21.3%; for `Cc1nnc(N2CCN(C(c3ccccc3)c3ccccc3)CC2)[nH]c1=O` it is -0.696%.

As to `O=C(NCC1CC1)c1nc(-c2ccc3[nH]ccc3c2)no1`, the inhibition is -9.5%. For `CCC(=O)NC(=NCCc1c[nH]c2ccc(Cl)cc12)Nc1nc(C)cc(C)n1`, the inhibition is 43.9% (active). Under `Cc1cc(=O)n(CC(=O)Nc2ccc(F)cc2C)c(N2CCCC2)n1` stands 16.9%; under `CN(C(=O)c1ncccn1)[C@H]1CC[C@@]2(C)C[C@H](c3ccccc3)C[C@](C)(O2)[C@@H]1O`, 3.44%. Under `O=C(CC(NCc1cccnc1)C(=O)O)Nc1ccccc1` (stereo not given) stands 6.61%; under `N#Cc1ccccc1Cn1c(=O)n(CCCC(=O)NCc2ccc(F)cc2)c(=O)c2ccccc21`, 30.8% (active). Under `C[C@@H]1O[C@@H](OC2[C@H](Oc3cc(O)c4c(c3)OC(c3ccc(O)cc3)CC4=O)O[C@H](CO)[C@@H](O)[C@@H]2O)[C@H](O)[C@H](O)[C@H]1O` (stereo not given in full) stands 0.6%. `COc1ccc(CNC(=O)CCc2c(C)nn(-c3cc(N(C)C)ncn3)c2C)cc1`: the inhibition was -0.38%. Under `Cc1nnc(OCC(=O)Nc2ccc(OC(F)(F)F)cc2)c2ccccc12` stands 77.7% (active). The figure for `Cc1ccc(C)c(N2CCN(C(=O)CCC(=O)Nc3ccc4nc(N5CCN(C)CC5)cc(C)c4c3)CC2)c1` is -11.5%; for `O=C(Nc1cccnc1Cl)c1noc2c1COc1ccccc1-2` it is 15%; for `CCC1(C)Cc2c(sc3nc(SCC(=O)NCCc4ccccc4)nc(N)c23)CO1` (stereo not given) it is -6.11%.

As for `Cc1ccc(-c2noc(-c3cccc(OCC(=O)N(C)C)c3)n2)cc1`, the inhibition is 50.7% (active).

Take `O=C(CNc1ccc(OC2CCCC2)cc1)N1CCNC1=O`: the inhibition is 11.8%.

For `Cc1ccc(NS(=O)(=O)c2cc(C(=O)NCc3cccnc3)ccc2Cl)cc1`, the inhibition is 6.21%.

For the compound `Cn1ccnc1CN1C(=O)CO[C@H]2CN(Cc3ccc4c(c3)OCO4)C[C@H]21`, the inhibition is 4.69%.

In the case of `Cc1cccc(-n2cc(-c3ccccc3)c3c(N(C)C)ncnc32)c1`, the inhibition was 2.77%. The figure for `Cc1ccc(C(=O)N2CCc3cc(-c4csc(NC(=O)CNc5ccccc5)n4)ccc32)cc1` is 32.4% (active). Under `CCN1[C@H]2CCN(C(=O)C3(C#N)CC3)CC[C@@H]2Oc2ccccc2S1(=O)=O` stands -12.7%. The figure for `O=C(Cn1c(=O)n(Cc2ccc3c(c2)OCO3)c(=O)c2ccccc21)NCc1ccco1` is 23%.

`O=C(Cc1cccc(C(F)(F)F)c1)Nc1cccn2ncnc12`: the inhibition is -3.85%. For the compound `O=C(CN1CC(=O)c2ccccc2S1(=O)=O)Nc1ccccc1`, the inhibition is -5.61%. In the case of `CCc1cc(C2CCCN2S(=O)(=O)c2ccc(C(C)C)cc2)on1` (stereo not given), the inhibition was 9.48%.

With `O=C(c1cccnc1)N1CCC(c2cccc(Cc3ccccc3Cl)n2)CC1`, the inhibition was -11.1%. For `CCCc1cc(=O)oc2cc(OCC(=O)NCc3ccc(OC)cc3)ccc12`, the inhibition was 30.6% (active). Under `CC(C)Cc1noc(CN2CCC3(CC2)CC3c2nnc(-c3cccc(F)c3)o2)n1` (stereo not given) stands 0.0905%.

As for `CCc1cccc(C)c1NC(=O)C1=Cc2cc(OC)ccc2OC1`, the inhibition was -6.4%. As to `CCC(C(=O)Nc1ccc(-c2cn3cccnc3n2)cc1)c1ccccc1` (stereo not given), the inhibition is 45.8% (active). The figure for `Cc1cc(N2CCOCC2)nc2ccc(NC(=O)CCC(=O)N3CCN(c4ccccn4)CC3)cc12` is -15.4%; for `Cc1nc(-c2ccc(C)c(S(=O)(=O)NCc3ccccc3Cl)c2)cs1` it is 28%. The figure for `Cc1cnc(N2CC[C@@H]3[C@@H](CO[C@@H]3CNS(C)(=O)=O)C2)nc1` is -4.98%. Under `Cc1noc(C)c1CN1C[C@H](OCc2ccccn2)[C@H]2OCCC[C@H]21` stands -5.79%; under `COc1ccc(C)cc1NC(=O)Cn1c(=O)nc(N(C)c2ccccc2)c2ccccc21`, 14.1%; under `CC(C)NC(=O)N1CCCN(C2CCN(Cc3ccccc3)C2=O)CC1` (stereo not given), -36.9%. Consider `COc1cccc(NC(=O)Cn2c(C)cc(C)c2-c2nc(C(C)C)no2)c1`, for which the inhibition is -2.06%. The figure for `Cc1cc(OCC(=O)Oc2ccc(-n3cnnn3)cc2)cc(C)c1Cl` is -0.253%; for `COc1cccc(C2C(C(=O)Nc3ccccc3C)=C(C)Nc3ncnn32)c1OCc1ccccc1` (stereo not given) it is -19.2%; for `O=C(COc1ccccc1)NCCc1nc2ccccc2[nH]1` it is 18.3%. Under `CN(c1ccccc1)c1nc(=O)n(CC(=O)Nc2ccc3c(c2)OCCO3)c2ccccc12` stands 54% (active); under `CC(=O)N1c2ccc(S(=O)(=O)NCC3CCC(C(=O)Nc4cccnc4)CC3)cc2CC1C` (stereo not given), 0.344%. Under `COc1ccc2[nH]cc(CCNC(=O)Cc3csc(-c4cc(OC)c(OC)c(OC)c4)n3)c2c1` stands 8.14%; under `O=C(Cn1cccc1C(=O)c1ccccc1)NC1CCN(Cc2ccccc2)CC1`, -2.81%; under `CC1=C(c2ccc(F)cc2)S(=O)(=O)N=C1Nc1ccccc1Cl`, 22.6%. For `Cc1cc(O)c(=O)cc2c1C[C@H]1CC(C)(C)/C=C/C[C@@]3(C)Oc4cc(=O)c(O)cc(C)c4C[C@@H]3C[C@H](O)[C@]1(C)O2`, the inhibition was 40.2% (active).

With `CC(=O)Nc1ccc2c(c1)nc(CCN1CCCC1)n2C`, the inhibition is -8.68%.

As for `O=C(c1ccco1)[C@@H]1[C@@H]2C(=O)N(c3cccc([N+](=O)[O-])c3)C(=O)[C@@H]2C2c3ccccc3C=CN21` (stereo not given in full), the inhibition is -7.36%. As for `O=C(NCc1ccccc1)c1cc(-c2ccncc2)n[nH]1`, the inhibition is -3.2%. The figure for `O=C(Cn1cc(S(=O)(=O)Cc2ccccc2F)c2ccccc21)N1CCCCCC1` is -0.288%. As to `Cc1ccc(NC(=O)CCOc2ccccc2)cc1S(=O)(=O)Nc1ccccc1Cl`, the inhibition was 39.7% (active).

Take `O=S(Cc1cc(Sc2ccccc2)nc(-c2ccccn2)n1)c1ccc(Cl)cc1` (stereo not given): the inhibition is -9.57%.

For `O=C(CN1CCC(Nc2nc3c(c(=O)[nH]2)CCCC3)CC1)Nc1ccccc1[N+](=O)[O-]`, the inhibition is 14%.

With `Cc1cc2nc(Cc3ccccc3)cc(=O)n2[nH]1`, the inhibition is -11.5%.

For the compound `CC(=O)Nc1cccnc1-c1ccc(C(=O)Nc2ccc(C)c(C)c2)cc1`, the inhibition is 6.52%. As for `CCN1CCN(c2nc3c(c(=O)[nH]c(=O)n3C)n2CC(O)c2ccccc2)CC1` (stereo not given), the inhibition was -4.6%. The figure for `Cc1nc(SCC#N)c2oc3ccccc3c2n1` is 60.3% (active); for `COc1ccc(NC(=O)CCN2C(=O)c3cccnc3Sc3ccccc32)cc1` it is 0.608%; for `CN1C[C@@H](NC(=O)c2ccc(F)cc2)C[C@H]1c1nc(-c2cccnc2)no1` it is -2.42%.

In the case of `CNC(=O)c1cc(-c2ccccc2)c(N2CCOCC2)s1`, the inhibition is 2.58%. Under `COc1ccc(CCNC(=O)CCCn2c(=O)c3ccccc3n(CC(=O)OCc3ccccc3)c2=O)cc1OC` stands 40.5% (active). The figure for `CC(=O)N1CC(C)Oc2cc(S(=O)(=O)Nc3ccc(C)cc3C)ccc21` (stereo not given) is 6.48%. The figure for `CN(C(=O)c1ccc(S(=O)(=O)N2CCOCC2)cc1)c1nnc(C23CC4CC(CC(C4)C2)C3)s1` is 5.76%.

With `CCOc1nc2cccnc2n(CC(=O)Nc2ccc(F)cc2F)c1=O`, the inhibition is -5.53%. Under `O=C(Nc1ccc(Cl)cc1F)c1cc(-c2ccccn2)n[nH]1` stands 83.2% (active); under `Cc1ccc2c(c1)C(=O)NCC1(CCN(C(=O)c3cscn3)CC1)O2`, 0.0795%. With `O=C(Nc1ccccc1-c1nc2ccccc2[nH]1)c1cc(S(=O)(=O)N2CCOCC2)c(Cl)cc1Cl`, the inhibition is -21.9%. Under `Cc1nn(-c2ccc(F)cc2F)c2c1C(C(=O)c1cc3ccccc3o1)CC(=O)N2` (stereo not given) stands 31.3% (active). The figure for `CCC(=O)c1ccc(OCC(=O)Nc2ccc3c(c2)CCC3)cc1` is 4.25%. The figure for `O=C(c1cccnc1)N1CCN(c2cc(-c3ccccc3)[nH]n2)CC1` is -26.3%; for `O=C(Cc1csc(NC(=O)c2ccc(=O)[nH]c2)n1)NCc1ccco1` it is -18.1%. For `COc1cccc(CNC(=O)c2ccc(-c3cncnc3)nc2)c1`, the inhibition is -9.04%. Regarding `COc1cc(C)c(CN2CCc3c(nc4cc(-c5cc(C)on5)[nH]n4c3=O)C2)cc1OC`, the inhibition was 4.84%. As for `CNC(=O)C1CCN(c2nc3ccc(-c4ccccc4F)nc3s2)CC1`, the inhibition was 15.7%. Under `COc1ccc(S(=O)(=O)N(C(=O)c2ccccc2)c2ccc3oc4c(c3c2)CCCC4)cc1` stands -2.79%.
